In all, about 5,500 compounds went through this assay and about 2,000 (36%) were called active. Roughly 18% stayed inconclusive and do not appear here. No stated cut-off is given here; in the data, active means normalized growth mostly below about 0.91 (no sharp cut-off); inconclusive means no clear call, values can overlap the other calls; inactive means mostly above about 0.92. Some of the results follow.
Experiment: chemical genetic growth profiling, strain panel (AID 1159580);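 further: tested at 20 µM; growth read once vehicle control cultures reached saturation at 30 °C; 1 = growth at the plate median or of vehicle wells; lower values mean less growth of the strain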
Settings: growth OD

Measured: normalized growth

O=C(O)c1ccc(S(=O)(=O)N(Cl)Cl)cc1
inactive: S. cerevisiae deletion strains, locus YJR066W, strain TOR1, active compounds read low 0.916 | S. cerevisiae deletion strains, locus YKL009W, strain mrt4, active compounds read low 0.99 | S. cerevisiae deletion strains, locus YKL068W, active compounds read low 1 | S. cerevisiae deletion strains, locus YKL085W, strain MDH1 (second series), active compounds read low 1.01 | S. cerevisiae deletion strains, locus YKL085W, strain MDH1, active compounds read low 1.01 | S. cerevisiae deletion strains, locus YKL160W, strain elf1, active compounds read low 1.05 | S. cerevisiae deletion strains, locus YKL190W, strain CNB1, active compounds read low 1 | S. cerevisiae deletion strains, locus YKR001C, strain vps1, active compounds read low 1.02 | S. cerevisiae deletion strains, locus YKR026C, strain gcn3, active compounds read low 0.977 | S. cerevisiae deletion strains, locus YKR091W, strain srl3, active compounds read low 0.989 | S. cerevisiae deletion strains, locus YLL001W, strain dnm1, active compounds read low 1.03 | S. cerevisiae deletion strains, locus YLL026W, active compounds read low 0.976 | S. cerevisiae deletion strains, locus YLL041C, strain sdh2, active compounds read low 0.989 | S. cerevisiae deletion strains, locus YLR027C, strain aat2, active compounds read low 0.985 | S. cerevisiae deletion strains, locus YLR039C, strain RIC1, active compounds read low 0.985 | S. cerevisiae deletion strains, locus YLR058C, strain SHM2, active compounds read low 1.01 | S. cerevisiae deletion strains, locus YLR102C, strain apc9, active compounds read low 1.02 | S. cerevisiae deletion strains, locus YLR113W, strain HOG1, active compounds read low 0.961 | S. cerevisiae deletion strains, locus YLR221C, strain rsa3, active compounds read low 1.02 | S. cerevisiae deletion strains, locus YLR258W, strain gsy2, active compounds read low 0.994 | S. cerevisiae deletion strains, locus YLR262C, strain YPT6 (second series), active compounds read low 1 | S. cerevisiae deletion strains, locus YLR262C, strain YPT6, active compounds read low 0.995 | S. cerevisiae deletion strains, locus YLR268W, strain sec22, active compounds read low 1 | S. cerevisiae deletion strains, locus YLR320W, strain mms22, active compounds read low 1.05 | S. cerevisiae deletion strains, locus YLR330W, strain CHS5, active compounds read low 0.999 | S. cerevisiae deletion strains, locus YLR342W, strain FKS1 (second series), active compounds read low 0.993 | S. cerevisiae deletion strains, locus YLR342W, strain FKS1, active compounds read low 0.983 | S. cerevisiae deletion strains, locus YLR357W, strain rsc2, active compounds read low 1.01 | S. cerevisiae deletion strains, locus YLR370C, strain arc18, active compounds read low 0.974 | S. cerevisiae deletion strains, locus YLR371W, strain rom2, active compounds read low 1.01 | S. cerevisiae deletion strains, locus YLR384C, strain iki3, active compounds read low 0.988 | S. cerevisiae deletion strains, locus YLR418C, strain cdc73, active compounds read low 0.951 | S. cerevisiae deletion strains, locus YML016C, strain PPZ1, active compounds read low 1.01 | S. cerevisiae deletion strains, locus YML032C, strain rad52, active compounds read low 1.02 | S. cerevisiae deletion strains, locus YML120C, strain ndi1, active compounds read low 1.03 | S. cerevisiae deletion strains, locus YML124C, strain tub3, active compounds read low 1.03 | S. cerevisiae deletion strains, locus YMR058W, strain fet3, active compounds read low 0.983 | S. cerevisiae deletion strains, locus YMR078C, strain ctf18, active compounds read low 1.03 | S. cerevisiae deletion strains, locus YMR125W, strain sto1, active compounds read low 1.02 | S. cerevisiae deletion strains, locus YMR129W, active compounds read low 0.984 | S. cerevisiae deletion strains, locus YMR205C, strain PFK2, active compounds read low 1.04 | S. cerevisiae deletion strains, locus YMR223W, strain ubp8, active compounds read low 1.02 | S. cerevisiae deletion strains, locus YMR231W, strain pep5, active compounds read low 0.978 | S. cerevisiae deletion strains, locus YMR307W, strain GAS1, active compounds read low 0.964 | S. cerevisiae deletion strains, locus YNL067W, strain RPL9B, active compounds read low 1 | S. cerevisiae deletion strains, locus YNL071W, strain lat1, active compounds read low 0.998 | S. cerevisiae deletion strains, locus YNL128W, strain TEP1, active compounds read low 1.02 | S. cerevisiae deletion strains, locus YNL183C, strain NPR1, active compounds read low 0.926 | S. cerevisiae deletion strains, locus YNL209W, strain ssb2, active compounds read low 0.983 | S. cerevisiae deletion strains, locus YNL233W, strain BNI4, active compounds read low 0.997 | S. cerevisiae deletion strains, locus YNL248C, strain rpa49, active compounds read low 1.06 | S. cerevisiae deletion strains, locus YNL250W, strain rad50, active compounds read low 1.02 | S. cerevisiae deletion strains, locus YNL271C, strain bni1, active compounds read low 1.03 | S. cerevisiae deletion strains, locus YNL298W, strain CLA4, active compounds read low 1.05 | S. cerevisiae deletion strains, locus YNL307C, strain MCK1, active compounds read low 1.01 | S. cerevisiae deletion strains, locus YNL322C, strain KRE1 (second series), active compounds read low 0.992 | S. cerevisiae deletion strains, locus YNR049C, strain mso1, active compounds read low 0.975 | S. cerevisiae deletion strains, locus YNR052C, strain pop2, active compounds read low 1.01 | S. cerevisiae deletion strains, locus YOL006C, strain TOP1, active compounds read low 1.01 | S. cerevisiae deletion strains, locus YOL012C, strain htz1 2.24 | S. cerevisiae deletion strains, locus YOL147C, strain pex11, active compounds read low 1.02 | S. cerevisiae deletion strains, locus YOR001W, strain rrp6, active compounds read low 0.944 | S. cerevisiae deletion strains, locus YOR061W, strain CKA2, active compounds read low 1.01 | S. cerevisiae deletion strains, locus YOR069W, strain VPS5, active compounds read low 0.998 | S. cerevisiae deletion strains, locus YOR070C, strain gyp1, active compounds read low 0.967 | S. cerevisiae deletion strains, locus YOR080W, strain dia2, active compounds read low 0.969 | S. cerevisiae deletion strains, locus YOR083W, strain WHI5, active compounds read low 1.05 | S. cerevisiae deletion strains, locus YOR106W, strain vam3, active compounds read low 1.06 | S. cerevisiae deletion strains, locus YOR136W, strain idh2, active compounds read low 1.02 | S. cerevisiae deletion strains, locus YOR144C, strain elg1, active compounds read low 1.02 | S. cerevisiae deletion strains, locus YOR184W, strain ser1, active compounds read low 0.992 | S. cerevisiae deletion strains, locus YOR231W, strain MKK1, active compounds read low 0.971 | S. cerevisiae deletion strains, locus YOR265W, strain rbl2, active compounds read low 0.981 | S. cerevisiae deletion strains, locus YOR270C, strain vph1, active compounds read low 1.01 | S. cerevisiae deletion strains, locus YOR290C, strain snf2, active compounds read low 1 | S. cerevisiae deletion strains, locus YOR316C, strain cot1, active compounds read low 1.02 | S. cerevisiae deletion strains, locus YPL051W, strain arl3, active compounds read low 1.02 | S. cerevisiae deletion strains, locus YPL055C, strain LGE1, active compounds read low 0.979 | S. cerevisiae deletion strains, locus YPL078C, strain atp4, active compounds read low 1.05 | S. cerevisiae deletion strains, locus YPL106C, strain sse1, active compounds read low 0.985 | S. cerevisiae deletion strains, locus YPL240C, strain hsp82, active compounds read low 0.989 | S. cerevisiae deletion strains, locus YPL241C, strain CIN2, active compounds read low 1 | S. cerevisiae deletion strains, locus YPL256C, strain CLN2, active compounds read low 0.97 | S. cerevisiae deletion strains, locus YPR119W, strain clb2, active compounds read low 1.02 | S. cerevisiae deletion strains, locus YPR141C, strain kar3, active compounds read low 1.02 | S. cerevisiae deletion strains, locus YPR163C, strain tif3, active compounds read low 1.04 | S. cerevisiae deletion strains, locus YPR167C, strain met16, active compounds read low 1.02 | S. cerevisiae deletion strains, strain wtn01, active compounds read low 1.01 | S. cerevisiae strains, strain wild type, active compounds read low 1

— PubChem BioAssay AID1159580 (chemical genetic matrix, 2015)
